Measured values as given in PubChem BioAssay AID720540 (National Center for Advancing Translational Sciences (NCATS), 2013).
Among all 1,300 compounds or so, about 460 (35%) were called active. Inconclusive results (about 39%) are left out. The call rests on the fitted dose curve; in most records, active means well fitted inhibition curve with a large enough effect; inconclusive means small, poorly fitted or top-dose-only effect; inactive means flat fitted curve, though single readings scatter. This is one part of the list.

molecular target: Protein phosphatase EYA2 (Homo sapiens) (UniProt O00167); assay: qHTS for Inhibitors of the Phosphatase Activity of Eya2: Confirmatory Assay for Cherry-picked Compounds; conditions: purified EYA2 phosphatase activity, qHTS confirmation; series mostly up to 46.1 µM; further: nearly all actives have a fitted effect of over 65% in size
Sequence (O00167 whole entry, looked up): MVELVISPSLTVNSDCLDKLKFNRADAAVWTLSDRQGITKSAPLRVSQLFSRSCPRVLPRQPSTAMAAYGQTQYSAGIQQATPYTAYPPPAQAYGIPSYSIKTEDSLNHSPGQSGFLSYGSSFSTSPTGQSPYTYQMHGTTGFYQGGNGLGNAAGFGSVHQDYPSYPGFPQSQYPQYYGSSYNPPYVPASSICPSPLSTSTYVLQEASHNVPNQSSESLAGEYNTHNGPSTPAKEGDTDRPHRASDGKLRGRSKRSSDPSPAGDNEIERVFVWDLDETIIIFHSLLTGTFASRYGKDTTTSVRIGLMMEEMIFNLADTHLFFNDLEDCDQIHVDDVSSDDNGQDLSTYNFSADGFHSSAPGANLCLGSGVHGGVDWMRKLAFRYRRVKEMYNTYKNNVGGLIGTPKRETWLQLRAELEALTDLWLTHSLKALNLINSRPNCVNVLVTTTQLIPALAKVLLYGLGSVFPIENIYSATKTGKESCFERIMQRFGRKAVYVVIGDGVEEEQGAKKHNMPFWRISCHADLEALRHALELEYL
How it was run: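 Eya2 (0.2 uM working solution) preincubated 10 min at room temperature with compound in pH 7.5 HEPES buffer with MgCl2, BSA, DTT. OMFP added (50 uM working solution), 10 min more; fluorescence 485/525 nm, normalized to EGTA and DMSO.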
Potency means the concentration at half of the fitted maximal effect.

Row | Compound | Potency
1 | CN(C)C1=C2C=CC=CC2/C(=C2/C=Cc3ccccc32)C=C1 (stereo not drawn) | 8.49 µM (active)
2 | C/C=C/c1ccc(OCCSc2nc(C)cc(=O)[nH]2)c(OC)c1 | 13.5 µM (active)
3 | O=S(c1cc(Cl)cc(Cl)c1O)c1cc(Cl)cc(Cl)c1O | 1.35 µM (active)
4 | COC(=O)c1ccccc1NC(=S)NC(=O)c1ccc(C)cc1 | 13.5 µM (active)
5 | O=C(Oc1ccc(C(=S)N2CCOCC2)cc1)c1ccccc1F | 6.01 µM (active)
6 | COc1ccc(-n2nc(C)cc2Nc2ccccc2C(=O)O)cc1 | 6.01 µM (active)
7 | CC1=C(/C=C/C(C)=C/C=C/C(C)=C/C(=O)Nc2ccc(O)cc2)C(C)(C)CCC1 | inactive
8 | O=C(Nc1ccc(Nc2ccccc2)cc1)c1ccc(Cl)cc1[N+](=O)[O-] | inactive
9 | Cc1c(C(=O)O)c(O)cc2c1C(=O)c1c(O)c([C@H]3O[C@H](CO)[C@@H](O)[C@H](O)[C@H]3O)c(O)c(O)c1C2=O | 16.9 µM (active)
10 | Cc1cccc(N2CCN(C(=O)C3COc4ccccc4O3)CC2)c1C (stereo not drawn) | inactive
11 | O=[S+]([O-])([O-])c1ccc2c(c1)cc([S+](=O)([O-])[O-])c1nn(-c3ccc(/C=C/c4ccc(-n5nc6c([S+](=O)([O-])[O-])cc7cc([S+](=O)([O-])[O-])ccc7c6n5)cc4[S+](=O)([O-])[O-])c([S+](=O)([O-])[O-])c3)nc12 | 6.75 µM (active)
12 | Cc1sc(NC(=O)C2=COCCO2)c(C(N)=O)c1C | 7.57 µM (active)
13 | CCOc1ccc2c(c1)-c1c(ssc1=S)C(C)(C)N2C(=O)CSC1=NCCS1 | 16.9 µM (active)
14 | Cc1ccc(CNC(=O)C2CCN(S(=O)(=O)c3ccc4nc5c(c(C(=O)O)c4c3)CC(C)CC5)CC2)cc1 (stereo not drawn) | 8.49 µM (active)
15 | COc1ccc(S(=O)(=O)N2CCC3CC2c2cc(N4CCOCC4)ccc23)cc1 (stereo not drawn) | inactive
16 | Cc1cc(C)n2nc(C(=O)NC3CCCc4ccccc43)nc2n1 (stereo not drawn) | inactive
17 | COc1ccc(N2CCN(C(c3cccs3)C(C)NC(=O)c3ccc4c(c3)OCO4)CC2)cc1 (stereo not drawn) | inactive
18 | CCOC(=O)c1c2ccc(OCC(=O)NN)cc2n2ccccc12 | inactive
19 | CN1N/C(=C\c2ccccc2)N=C2C(=O)N(C)C(=O)N=C21 | 12 µM (active)
20 | O=S(=O)(c1cc(O)ccc1O)c1cccc2c(S(=O)(=O)c3cc(O)ccc3O)cccc12 | 15.1 µM (active)
21 | Cc1cc(C)c2c(/C=C/c3ccc(N(C)C)cc3)ccnc2c1 | 9.53 µM (active)
22 | O=C(NC1=C(Nc2ccc(F)cc2)C(=O)c2ccccc2C1=O)c1ccc(Cl)cc1 | inactive
23 | O=C(O)/C=C/C(=O)Nc1ccc2c(c1)C(=O)c1ccccc1C2=O | 16.9 µM (active)
24 | O=C(Oc1ccc(C(=S)N2CCOCC2)cc1)c1cccc(Cl)c1 | 8.49 µM (active)

Row | Compound | Potency
25 | Cc1ccccc1C(=O)NC(=S)Nc1ccccc1N1CCCC1 | 13.5 µM (active)
26 | Cc1ccc(C2CC(c3ccc(Br)cc3)=NN2C(=O)CSC2=NN3CCCC(=O)N=C3S2)cc1 (stereo not drawn) | inactive
27 | C/C(=C1/C=Nc2ccccc21)c1ccc(N(C)C)cc1 | 19 µM (active)
28 | Cc1csc(NC(=O)CSc2ccc(-c3ccccn3)nn2)n1 | 4.26 µM (active)
29 | COc1ccccc1/C=C/C=N/N1CCN(Cc2cccc3ccccc23)CC1 | 8.49 µM (active)
30 | O=C1c2ccccc2C(=O)N1CCCc1cn(C[C@H]2CC[C@@H]([C@@H]3CC[C@H](Cn4cc(CCCN5C(=O)c6ccccc6C5=O)nn4)O3)O2)nn1 | inactive
31 | COc1ccc(C(=O)OCC(=O)Nc2ccc(N3CCOCC3)cc2)cc1 | inactive
32 | O=C(CC1(O)C(=O)Nc2ccccc21)c1ccccc1 (stereo not drawn) | inactive
33 | Cc1cc(C(=O)COC(=O)c2cccnc2Cl)c(C)n1-c1c(C)n(C)n(-c2ccccc2)c1=O | inactive
34 | CCOC(=O)Cc1nnc(NC(=O)CSc2nnc3c4ccccc4n(C)c3n2)s1 | 16.9 µM (active)
35 | Cc1nn(C)c(Cl)c1CN1CCCC(CO)(Cc2cccc(Cl)c2)C1 (stereo not drawn) | inactive
36 | O=c1cc2oc3cc(O)c(O)cc3c(-c3ccccc3[N+](=O)[O-])c-2cc1O | 16.9 µM (active)
37 | Cc1c(CC(=O)N[C@@H](C)C(=O)O)c(=O)oc2cc3occ(-c4ccccc4)c3cc12 | 8.49 µM (active)
38 | N/C(=N\OC(=O)c1ccc2ccccc2c1)c1ccncc1 | inactive
39 | N#Cc1c(N)n(-c2cccc(C(=O)O)c2)c2nc3ccccc3nc12 | 16.9 µM (active)
40 | COc1cccc(N2CCN(c3ccc4nnc(CCC(=O)Nc5cccc(C(C)=O)c5)n4n3)CC2)c1 | inactive
41 | O=C(Nc1ccccc1Cl)N1CCN(c2ccc3nnc(-c4ccccc4)n3n2)CC1 | 6.75 µM (active)
42 | C[C@](N)(Cc1ccc(O)c(O)c1)C(=O)O | inactive
43 | O=C(O)CC(C(=O)O)N1C(=O)/C(=C/C=C/c2ccco2)SC1=S (stereo not drawn) | 3.79 µM (active)
44 | O=C1c2cccc3cccc(c23)C(=O)N1CCCN1CCN(c2ccc(F)cc2)CC1 | 15.1 µM (active)
45 | COCc1cc(O)c(O)c(O)c1-c1c(COC)cc(O)c(O)c1O | inactive
46 | Cc1cc(/C=C2\C(=N)N3N=C(CC(=O)N4CCOCC4)SC3=NC2=O)c(C)n1Cc1ccccc1 | inactive
47 | O=C1/C(=C/c2ccco2)SC(=S)N1c1cccnc1 | 12 µM (active)
48 | O=C(/C=C/c1ccco1)Oc1cccc2cccnc12 | 15.1 µM (active)

Row | Compound | Potency
49 | CCOc1ccccc1C(=O)OCC(=O)Nc1nnc(-c2ccccc2)o1 | 19 µM (active)
50 | O=C(Nc1nc(-c2ccccn2)cs1)C1CC(=O)N(c2ccc3c(c2)OCCO3)C1 (stereo not drawn) | 7.57 µM (active)
51 | CC(C)c1cccc(-c2ccc3c(c2)S(=O)(=O)c2cccc(C(=O)O)c2C3=O)c1 | 21.3 µM (active)
52 | Cc1nc(C)c(-c2csc(Nc3ccc(O)c(C(=O)O)c3)n2)s1 | 19 µM (active)
53 | Cc1ccc(Nc2nc(-c3cccnc3)nc3ccccc23)cc1 | inactive
54 | CC1CCCCC1Nc1nc2ccc(Cl)cc2n2cnnc12 (stereo not drawn) | inactive
55 | COc1cc(NC(=O)c2ccccc2Cl)ccc1NC(=O)c1cccs1 | inactive
56 | Nc1n[nH]c2cc(=O)n(-c3ccc(Cl)cc3)nc12 | inactive
57 | O=C(O)CCN1C(=O)/C(=C/c2ccc(-c3nc4ccccc4s3)o2)SC1=S | 3.79 µM (active)
58 | COc1ccc(NC(=O)c2ccc(CN3CCc4ccccc4C3)cc2)c(OC)c1 | inactive
59 | Fc1ccc(-c2ccc(CNCc3ccccn3)o2)cc1 | 19 µM (active)
60 | COc1cccc(OC)c1C(=O)OCC(=O)NCC1CCCCC1 | inactive
61 | Cn1c(=O)c2[nH]c(COc3ccccc3)nc2n(C)c1=O | inactive
62 | O=C(Nc1nc(-c2ccccn2)cs1)c1cccc(S(=O)(=O)N2CCOCC2)c1 | 1.51 µM (active)
63 | O=C(O)c1ccc2c(c1)C(=O)N(c1ccc(/C=C/C(=O)c3ccccc3)cc1)C2=O | 19 µM (active)
64 | C/C(N)=C(/C#N)C(=O)CSc1nnc(Nc2cccc(C)c2)s1 | inactive
65 | COc1ccc2ccccc2c1C=NN1CCCCC1 | 16.9 µM (active)
66 | Cc1ccc2cc(NC(=O)CC(CC(=O)O)c3ccccc3)ccc2n1 (stereo not drawn) | 19 µM (active)
67 | Cc1cc(C)c(NC(=O)CSc2ccc(-c3ccccn3)nn2)c(C)c1 | 6.75 µM (active)
68 | CC1(C)Nc2cccc3c(N=Nc4ccc(N=Nc5ccccc5)c5ccccc45)ccc(c23)N1 | 3.01 µM (active)
69 | Cc1ccc(C)c2c(/C=C/c3ccc(N(C)C)cc3)ccnc12 | 5.36 µM (active)
70 | COc1cc2c(cc1OC)C(c1ccc([N+](=O)[O-])cc1)NCC2 (stereo not drawn) | inactive
71 | Cc1ccc(S(=O)(=O)N2c3ccccc3-c3c(ssc3=S)C2(C)C)cc1 | 15.1 µM (active)
72 | CC(=O)Oc1cccc2c1C(=O)c1c(OC(C)=O)cc(C(=O)O)cc1C2=O | 16.9 µM (active)

Row | Compound | Potency
73 | C=C(C)COc1ccc(-c2nc(N)nc(C)c2-c2ccc(OC)cc2)c(O)c1 | 7.57 µM (active)
74 | O=C(COC(=O)c1cc(-c2cccnc2)nc2ccccc12)Nc1ccc(F)cc1F | inactive
75 | Brc1ccc(CSc2ccc3nnc(-c4ccccn4)n3n2)cc1 | 19 µM (active)
76 | NC(=O)c1nc(C(=O)N2CCCCC2)c2ccccc2n1 | inactive
77 | COc1ccc(-c2cn3c(C)c(C(=O)NCc4ccc5c(c4)OCO5)sc3n2)cc1 | inactive
78 | COc1ccc(/C=C/C(=O)Nc2ccc3nc4n(c(=O)c3c2)CCCC4)cc1 | inactive
79 | CCCC(=O)NC(c1ccc(OC)c(OC)c1)c1cc(Cl)c2cccnc2c1O (stereo not drawn) | 2.69 µM (active)
80 | O=C(Oc1ccc2c(c1)OCC2=O)c1ccccc1 | 4.78 µM (active)
81 | CC(=O)Nc1ccc(S(=O)(=O)Nc2cccc3cccnc23)cc1 | 4.78 µM (active)
82 | Cc1cc(NC(=O)c2cccc(N3C(=O)CCC3=O)c2)no1 | inactive
83 | Cc1cc(O)cc(O)c1/C=N/NC(=O)c1ccc2c(c1)OCCO2 | 7.57 µM (active)
84 | O=C(CSc1ccc2nnc(-c3ccccn3)n2n1)Nc1ccccc1 | 16.9 µM (active)
85 | CNC(=O)c1ccc(Nc2nnc(-c3ccc(C(N)=O)cc3)c3ccccc23)cc1 | 4.78 µM (active)
86 | Cc1ccc(NC(=O)COc2ccc(S(=O)(=O)N3CCOCC3)cc2)cc1 | inactive
87 | COc1ccccc1OCC(=O)Nc1ccc(C(=O)Nc2ccccc2C(=O)O)cc1 | 16.9 µM (active)
88 | CC(C)OCCCNC(=O)c1ccccc1NC(=O)C1=CSCCO1 | inactive
89 | CCCc1ccc(C#N)c(SC2CC(=O)N(c3ccc(OC)cc3)C2=O)n1 (stereo not drawn) | inactive
90 | CN(C)c1ccc(N=c2sc3ccccc3n2C)cc1 | 7.57 µM (active)
91 | Cc1cnc(C(=O)Nc2ccccc2-c2ccc(C)o2)cn1 | inactive
92 | O=C(CSc1nnc2c(Cl)cc(Cl)cn12)NC1CCS(=O)(=O)C1 (stereo not drawn) | inactive
93 | O=[N+]([O-])c1ccccc1Nc1nc(-c2cccnc2)cs1 | 15.1 µM (active)
